# Rows were chosen to be rich in hits. Some 4.2% of all compounds tested hit in one or more screens of this group.
# DAX1 StAR inh – DAX1 (NR0B1) inhibition, primary screen | HEK293T StAR-luciferase reporter, SF-1/DAX-1 repression relief | hit rate 1.1% among 370,000 | inhibition, % at 6.8 µM;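 active = inhibition above the mean over all tested compounds plus 3 SD, cut at about 3.6% in these data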;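 also: higher inhibition means more luminescence from relief of DAX-1 repression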
# ssDAF12 agonist – activates DAF-12 receptor from parasite S. stercoralis | activation, % at 6.8 µM | hit rate 1% among 370,000 | HEK293 ssDAF-12/GRIP1 lit1-tk-luc reporter, luminescence; % of 3 µM dafachronic acid response;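 active = activation above the mean over all tested compounds plus 3 SD, cut at about 0.9% in these data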
# hgDAF12 agonist – hgDAF-12 agonism, primary luciferase screen; hit rate 1.8% among 370,000; HEK293 GAL4-hgDAF12 UAS-luciferase reporter, agonist luminescence; normalized to butyrate control; activation, % at 6.8 µM;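 active = activation above a cutoff set at the mean of all screened compounds plus 3 SD, cut at about 10% in these data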
# SMARCA2 act – activators of SMARCA2 function; MG213 cells, MMTV-luciferase reporter, dexamethasone, overnight; activation, % at 9.1 µM; hit rate 1% among 370,000; AID 652017; in the data active = activation above about 7.8%
# hcDAF12 agonist – H. contortus DAF-12 activation, primary screen; activation, % at 6.8 µM; AID 652067; HEK293 hcDAF-12 lit1-tk-luc reporter, luminescence; 0% DMSO, 100% Δ7-dafachronic acid; hit rate 1.4% among 370,000;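 active = activation above the mean of all tested compounds plus 3 SD, cut at about 5.5% in these data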
# LXR ag – LXR-beta agonism as hcDAF-12 counter-screen | activation, % at 6.8 µM | shares compounds with hcDAF12 agonist | 3,400 tested, under 10 active | HEK293 Gal4-LXR tk-luc reporter, luminescence, 24 h; normalized: DMSO 0%, positive control 100%;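 active = mean percent activation of the reporter above a cutoff set as the average over tested compounds plus their standard deviation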
# Target sequence (P55055 whole entry, looked up, the tested form may be a part): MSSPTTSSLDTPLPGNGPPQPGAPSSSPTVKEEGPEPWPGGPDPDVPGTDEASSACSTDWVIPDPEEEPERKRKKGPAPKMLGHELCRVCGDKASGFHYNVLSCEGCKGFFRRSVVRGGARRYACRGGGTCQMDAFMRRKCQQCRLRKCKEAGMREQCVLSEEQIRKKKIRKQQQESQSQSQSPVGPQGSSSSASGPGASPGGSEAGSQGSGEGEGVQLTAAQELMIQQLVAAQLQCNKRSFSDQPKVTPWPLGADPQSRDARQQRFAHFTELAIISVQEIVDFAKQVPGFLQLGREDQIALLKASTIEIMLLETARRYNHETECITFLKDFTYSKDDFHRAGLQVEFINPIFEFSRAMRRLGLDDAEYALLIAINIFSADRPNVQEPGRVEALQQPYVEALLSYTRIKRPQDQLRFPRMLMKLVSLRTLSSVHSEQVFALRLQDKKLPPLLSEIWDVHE
# hcDAF12 conf – confirmation of H. contortus DAF-12 agonists; shares compounds with hcDAF12 agonist; hit rate 61% among 3,400; activation, % at 6.8 µM; HEK293 hcDAF-12 lit1-tk-luc reporter, luminescence; % of Δ7-dafachronic acid response;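 active = mean activation across triplicate tests above the threshold derived from the earlier primary screen, cut at about 5.5% in these data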
# Hits are given with their value; i = inactive; nt = no result shown.
SMILES,DAX1 StAR inh,ssDAF12 agonist,hgDAF12 agonist,SMARCA2 act,hcDAF12 agonist,LXR ag,hcDAF12 conf
CCC1CCC(N2CCN(c3cccc(OC)c3)CC2)CC1 (stereo unspecified),i,i,i,i,8.1,i,i
Oc1[nH]c2ccccc2c1/C=N/N1CCCCC1,i,i,i,i,14.2,i,i
COc1cccc(C(=O)Nc2nc3ccccc3[nH]2)c1,i,i,11.3,i,7.4,i,8.0
N#Cc1ccccc1OCC(=O)Nc1cccc(S(=O)(=O)N2CCCC2)c1,i,i,i,i,i,nt,nt
Cc1scc(C(=O)N/N=C/c2ccco2)c1C,i,i,i,i,i,nt,nt
COc1ccc(-c2nnc3c4ccccc4c(C)nn23)cc1,i,i,i,i,6.7,i,5.7
Cc1cc2nccc(-c3ccccn3)n2n1,i,i,i,i,i,nt,nt
Nc1c(-c2ccccc2)n[nH]c1-c1ccccc1,i,i,i,i,7.0,i,7.7
O=C(CSc1nnc(-c2cccs2)o1)c1ccc(F)cc1,i,i,i,i,i,nt,nt
N#Cc1ccsc1NC(=O)COC(=O)c1cc2ccccc2cc1O,i,1.1,i,i,9.3,i,10.5
Cc1ccc(C(=O)Nc2cccc3cccnc23)cc1C,i,i,i,i,9.7,i,8.8
COc1ccccc1NC(=O)N(C)C[C@H]1OCc2cn(nn2)CCCC(=O)N([C@H](C)CO)C[C@@H]1C,i,i,i,i,i,nt,nt
CCOC(=O)C(C(=O)Nc1nc2ccccc2s1)C1CCCCC1 (stereo unspecified),i,i,i,i,i,nt,nt
O=C(OCc1nc2ccccc2s1)C1CCN(C2=NS(=O)(=O)c3ccccc32)CC1,i,1.4,i,i,9.7,i,9.6
O=C1Nc2ccc(Br)cc2C12NNc1ccccc1O2 (stereo unspecified),i,i,i,i,6.9,i,i
Cc1cccc(-n2ncc3c(NCCCO)ncnc32)c1,i,i,12,7.9,6.6,i,i
O=C(CSc1nnc(COc2ccccc2)n1-c1ccc(Cl)cc1)Nc1ccc(OCc2ccccc2)cc1,i,i,i,i,i,nt,nt
c1ccc(-c2cnnc(-c3ccccn3)n2)cc1,i,i,i,i,7.1,i,i
O=C(O)CC/C(=C\c1cc([N+](=O)[O-])ccc1Cl)c1nc2ccccc2s1,i,i,i,i,8.8,i,7.9
COCCN1C(=O)COc2ccccc2C1C(=O)NC(C)(C)C (stereo unspecified),i,i,i,i,i,nt,nt
CC(C)C[C@@H]1COc2cccc(N(C)CCO)c2S(=O)(=O)N1,i,i,i,i,i,nt,nt
CC(C)N=C1NN=C(c2cccs2)CS1,i,1.4,12,i,8.6,i,11
O=c1[nH]c(CSc2nc3ccccc3s2)nc2cc(Cl)ccc12,i,i,i,i,i,nt,nt
[O-][n+]1ccccc1C(O)CSc1ccccc1 (stereo unspecified),i,i,i,i,i,nt,nt
CC(C)NC(=O)CCn1nnc(-c2cccs2)n1,i,i,i,i,i,nt,nt
SMILES,DAX1 StAR inh,ssDAF12 agonist,hgDAF12 agonist,SMARCA2 act,hcDAF12 agonist,LXR ag,hcDAF12 conf
O=C(Nc1ccccn1)c1cc2ccccc2o1,i,i,i,i,10.3,i,13.1
C/C(=N\NC(=O)c1cc(C)oc1C)c1ccc2ccccc2c1,i,i,11.5,i,7.2,i,i
Cc1cnc(NC(=O)Nc2ccc(OCc3ccccc3)cc2)c(Br)c1,i,i,i,i,7.3,i,i
CN1/C(=C\C(=O)c2cccc([N+](=O)[O-])c2)Sc2ccccc21,i,i,13,i,7.7,i,5.9
COc1ccc(C(c2nnnn2-c2ccc3c(c2)OCCO3)N2CCN(C/C=C/c3ccccc3)CC2)cc1 (stereo unspecified),i,i,i,i,i,nt,nt
Oc1ccc(-c2cn3cc(C(F)(F)F)ccc3n2)cc1,i,i,12.0,i,7.7,i,9.0
CC(=O)c1ccc(NC(=O)CSc2nc(N)c3cc4c(nc3n2)CCCC4)cc1,i,i,i,i,i,nt,nt
COc1ccc(/C(N)=N/OC(=O)c2ccc(Br)o2)cc1,i,i,i,i,8.4,i,i
CN=C1S/C(=C/c2cc(C)n(-c3ccc(Cl)cc3F)c2C)C(=O)N1C,nt,i,i,nt,i,nt,nt
Cc1cc(NC(=O)c2noc3c2CCCC3)no1,i,i,i,i,i,nt,nt
CC(=O)c1cccc(NC(=O)c2ccc([N+](=O)[O-])o2)c1,i,i,i,i,i,nt,nt
Clc1ccc(Nc2nc(-c3cccnc3)cs2)cc1,i,1.9,11.8,i,9.3,i,10.9
Cc1ccc(NC(=O)Nc2ccccc2)cc1[N+](=O)[O-],i,i,i,i,7.5,i,i
c1ccc(-c2nnc(-c3ccccn3)s2)nc1,i,1.0,13.1,i,9.6,i,14.1
CC(C)C(C(=O)Nc1ccccc1F)N1C(=O)c2ccccc2C1=O (stereo unspecified),i,2.1,i,i,8.0,i,i
O=C(NCCc1c[nH]c2ccccc12)c1cnccn1,i,3.4,i,i,6.7,i,i
O=c1c(-c2cccc3ccccc23)[n+]([O-])c2ccccc2n1O,i,i,i,i,7.3,i,5.9
COC1=C[C@H](C(=O)NC2CCN(Cc3ccccc3)CC2)C(C)C(c2ccccc2)CC1=O (stereo partly specified),i,i,i,i,i,nt,nt
O=C(Nc1ccc2ccccc2c1)c1ccccc1O,i,1.0,i,i,7.8,i,20
CCN(CC)c1ccc(NC(=O)CSc2nc3ccccc3c(=O)n2-c2ccc(C)cc2)cc1,i,i,i,i,i,nt,nt
COC(=O)C1=C(C)N(C)C(=NCc2cc(OC)c(OC)c(OC)c2)NC1c1cccc(F)c1 (stereo unspecified),i,i,i,i,i,nt,nt
CC(C)Oc1ccc(Oc2ccc(C#C[C@H](C)N3C(=O)c4ccccc4C3=O)cc2)cn1,nt,i,i,nt,i,nt,nt
Cc1ccsc1/C=N/N=C/c1sccc1C,i,1.6,17.1,i,11.2,i,13.7
C#CCN1C(=O)[C@]2(NCCc3c2[nH]c2ccc(OC)cc32)c2cc(F)ccc21,i,i,i,i,i,nt,nt
OC(c1ccccc1)(c1ccccc1)C1CCN(CCCNc2cccc(Br)c2)CC1,i,i,i,i,i,nt,nt
SMILES,DAX1 StAR inh,ssDAF12 agonist,hgDAF12 agonist,SMARCA2 act,hcDAF12 agonist,LXR ag,hcDAF12 conf
O=C1c2cccc3c([N+](=O)[O-])ccc(c23)C(=O)N1Cc1cccnc1,i,i,i,i,i,nt,nt
O=C(NCc1ccncc1)[C@@H]1CCCN1C(=O)[C@@H]1CCCN1,i,i,i,i,i,nt,nt
Cc1ccc(Nc2ncccc2C(=O)O)cc1C,i,i,i,i,i,nt,nt
COc1cccc(C2c3c(ncn(-c4ccccc4)c3=N)Oc3ccc4ccccc4c32)c1 (stereo unspecified),nt,i,i,nt,i,nt,nt
Cn1c(=N)n(CC(=O)c2ccc(Br)cc2)c2ccccc21,i,4.4,16.6,i,22.9,i,28.6
CCC1CCCCN1CCCNC(=O)Cn1c2ccccc2c2nc(=O)cc(C)n21 (stereo unspecified),i,i,i,i,8.2,i,6.7
CCC(=O)Nc1nc2ccc3sc(C)nc3c2s1,i,i,i,i,i,nt,nt

# From PubChem BioAssay
